Source: PubChem BioAssay (National Center for Advancing Translational Sciences (NCATS))
ALDH1A1 block = qHTS Assay for Inhibitors of Aldehyde Dehydrogenase 1 (ALDH1A1) | Aldehyde dehydrogenase 1A1 (Homo sapiens), P00352 | Purified ALDH1A1, NADH fluorescence, propionaldehyde substrate | Potency, µM (highest dose often 75.3 µM), for inactives: at the top dose activity, negative = inhibition, actives largely listed as inhibitors | hit rate 7.3% among 220,000 | AID 1030, 2008;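 note: potency is the fitted concentration of half-maximal effect; plate controls were no enzyme wells and a reference inhibitor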
Target sequence (P00352 whole entry, looked up): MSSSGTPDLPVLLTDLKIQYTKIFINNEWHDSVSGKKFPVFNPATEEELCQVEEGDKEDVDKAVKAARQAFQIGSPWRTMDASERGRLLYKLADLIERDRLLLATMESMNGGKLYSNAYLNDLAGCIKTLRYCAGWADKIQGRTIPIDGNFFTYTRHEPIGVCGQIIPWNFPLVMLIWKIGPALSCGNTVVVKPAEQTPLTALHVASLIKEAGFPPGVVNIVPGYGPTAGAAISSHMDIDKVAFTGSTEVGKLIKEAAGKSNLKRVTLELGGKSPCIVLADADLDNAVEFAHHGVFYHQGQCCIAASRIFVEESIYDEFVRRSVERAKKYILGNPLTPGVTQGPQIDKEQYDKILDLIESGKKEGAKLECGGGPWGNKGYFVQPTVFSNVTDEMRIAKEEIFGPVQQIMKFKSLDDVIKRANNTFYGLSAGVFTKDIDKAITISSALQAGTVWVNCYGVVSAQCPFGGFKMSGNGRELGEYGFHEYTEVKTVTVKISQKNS
IMPase cell inh = qHTS Assay for Identifying the Cell-Membrane Permeable IMPase Inhibitors. CHO-M1 cells, IP1 accumulation, HTRF TR-FRET ratio. Inositol monophosphatase 1 (Rattus norvegicus), P97697. inhibition (IP1 accumulation), % at 46.1 µM. 120,000 tested, under 10 active; active = well fitted curve in the direction sought with a large enough effect in the signal ratio, not every such curve was filed as active; inconclusive = small, poorly fitted or top-dose-only effect, or a change in a side signal; inactive = no such curve, though single readings can be large or run the other way; the % refers to the signal ratio;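 note: cells stimulated with carbachol in lithium chloride buffer; plate controls were DMSO basal wells for no effect and reference inhibitor wells for full effect; higher means more IMPase inhibition seen as more IP1 and lower FRET ratio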
Target sequence (P97697 whole entry, looked up): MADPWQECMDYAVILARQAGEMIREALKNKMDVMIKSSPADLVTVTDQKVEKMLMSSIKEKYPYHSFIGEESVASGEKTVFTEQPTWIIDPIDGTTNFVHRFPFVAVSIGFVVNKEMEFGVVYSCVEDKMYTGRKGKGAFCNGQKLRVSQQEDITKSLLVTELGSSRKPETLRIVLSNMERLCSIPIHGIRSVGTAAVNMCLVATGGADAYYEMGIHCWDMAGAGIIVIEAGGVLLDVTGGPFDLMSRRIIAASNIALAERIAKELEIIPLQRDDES
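Carbachol-driven Gq signalling in CHO-M1 cells (2000/well) generates IP1. Compounds that block IMPase raise IP1 and so reduce the FRET signal from Eu-anti-IP1 and d2-IP1 after a 10 min room-temperature lysis.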
HPGD block = qHTS Assay for Inhibitors of HPGD (15-Hydroxyprostaglandin Dehydrogenase). 15-hydroxyprostaglandin dehydrogenase [NAD(+)] (Homo sapiens), P15428. Potency, µM, without a hit: at the highest dose activity change, negative = inhibition, actives largely listed as inhibitors. hit rate 4.3% among 150,000. purified HPGD, NADH fluorescence kinetic, PGE2 substrate; note: potency is the fitted concentration of half-maximal effect
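NADH formation kinetics: reaction with 30 uM PGE2 and 1 mM NAD+ (final), 20 nM enzyme, Tris-HCl pH 8 with Tween 20, after 15 min compound preincubation at room temperature. Fluorescence change, last versus first of five reads.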
IMPase Li cell = qHTS Assay for Identifying the Cell-Membrane Permeable IMPase Inhibitors: Potentiation with Lithium; CHO-M1 cells, IP1 TR-FRET (IP-One), carbachol + lithium; Potency, µM (doses to about 59.4 µM), without a hit: top-dose activity, negative = IMPase inhibition, usual class: inhibitors; hit rate 0.35% among 210,000; active = well fitted curve in the direction sought with a large enough effect; inconclusive = small, poorly fitted or top-dose-only effect, or another doubt; inactive = no such curve, though single readings can be large; an effect the other way counts as inactive or inconclusive;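 note: IP1 builds up when IMPase is blocked and the TR-FRET signal falls; potency is the fitted concentration of half-maximal effect; plate controls were basal vehicle for no effect and high inhibitor control for full effect; nearly all actives have a fitted effect of over 50% in size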
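Lithium-sensitised IP1 accumulation assay; M1-expressing CHO cells treated 30 min at 37C with compound. Competitive antibody detection by time-resolved FRET followed a 10 min room-temperature lysis step.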
PNC assembly inh = High Content Assay for Compounds that inhibit the Assembly of the Perinucleolar Compartment; activity change (PNC), negative = inhibition, % at 10 µM; hit rate 3.1% among 140,000; AID 2417, 2010; PC3M PTB-GFP, PNC prevalence imaging, 16 h; hits give low values;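 active = readout at or below -70, meaning at least 70% loss of cells showing the perinucleolar compartment, a nuclear body marking cancer cells; inconclusive = readout between -30 and a set limit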;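 note: plate controls were DMSO wells for no effect and camptothecin positive control wells for full effect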
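Compounds are pinned in duplicate onto adhered PC3M cells stably expressing GFP-tagged PTB and incubated 16 h at 37 C. Cells are then fixed, nuclei stained with Hoechst, and PNC-positive cells counted.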
12-hLO inh = qHTS Assay for Inhibitors of 12-hLO (12-human lipoxygenase) | purified 12-hLO, xylenol orange hydroperoxide absorbance | Potency, µM (series often up to 57.1 µM), for inactives: top-dose activity change, negative = inhibition, actives largely listed as inhibitors | hit rate 0.12% among 150,000 | AID 1452, 2008; active = well fitted curve in the direction sought with a large enough effect; inconclusive = small, poorly fitted or top-dose-only effect, or another doubt; inactive = no such curve, though single readings can be large; an effect the other way counts as inactive or inconclusive; note: potency is the fitted concentration of half-maximal effect; nearly all actives have a fitted effect of over 55% in size
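Hydroperoxide output read as Fe(III)-xylenol orange absorbance, 573-to-405 nm ratio, after 30 min reaction with 40 uM arachidonic acid. Enzyme: 150 nM purified human 12hLO, 15 min compound preincubation; 25 mM Hepes pH 7.0, room temperature.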
* = called active by the depositor; u = inconclusive; x = no result shown; [ ] = another dose, or the depositor's remark. The list is not random: actives were taken first. Their share in the collection is about 11%. Unless noted, calls come from the whole dose curve; as a rule, active = well fitted inhibition curve with a large enough effect (not every such curve was filed as active); inconclusive = small, poorly fitted or top-dose-only effect, or another doubt; inactive = no such curve, though single readings can be large or run the other way. Unless noted, % is set by controls: 0 for no effect and ±100 for the full control effect.

SMILES	ALDH1A1 block	IMPase cell inh	HPGD block	IMPase Li cell	PNC assembly inh	12-hLO inh
O=S(=O)(Nc1ccc(Cc2ccncc2)cc1)c1cccs1	10%	12	28µM*	25%[38.3 µM]	-21	0%
Cc1ccc(CN2C(=O)CCC2C(=O)NCC2CCCO2)cc1 (stereo not drawn)	6%	-5	-1%	10%[38.3 µM]	u	1%
O=S(=O)(c1ccccc1)c1nc(-c2ccco2)oc1NCCN1CCOCC1	14µM*	5	-18%	-2%[38.3 µM]	27	0%
O=C(CSc1ccc(-c2ccccc2)nn1)N1CCOCC1	28µM*	5	-22%	8%[38.3 µM]	2	2%
Cc1nc2ccccc2nc1SCC(=O)N1CCC(C)CC1	u	u	-10%	13µM*	18	4%
CCOC(=O)c1ccc(N2Cc3ccccc3C2)cc1O	20µM*	-10	-18%	20%[38.3 µM]	u	-4%
CN(C)C(=O)c1ccc(-c2cncnc2Nc2ccc(F)cc2)cc1	11µM*	x	x	8%	x	x
NC(=O)c1ccc(-n2nnnc2Oc2ccccc2C(=O)N2CCOCC2)cc1	13%	-2	-8%	0%[38.3 µM]	-122*	1%
O=C(CSCc1c(Cl)cccc1Cl)NN=C1CCCC1	1.6µM*	x	x	-19%	x	x
COc1ccc(CN(CCC(c2ccccc2)c2ccc(OC(C)C)cc2)C(=O)CCl)cc1OC (stereo not drawn)	10µM*	x	u	14%	u	-6%
Cc1cccc(OCc2n[nH]c(=S)o2)c1	u	-1	-4%	-10%[38.3 µM]	-82*	-6%
Cc1c(Cl)c(S(N)(=O)=O)cc2c1=NC=NS=2(=O)O	-3%[13.5 µM]	x	-3%	-1%	x	-1%[11.4 µM]
CCOC(=O)c1sc(/N=C/N(C)C)c(C(=O)OCC)c1C	1%	2	-12%	7%[38.3 µM]	-82*	-1%
N#Cc1c(NC(=O)CSc2ncn[nH]2)sc2c1CCCCC2	u	-6	-7%	24%[38.3 µM]	-117*	-3%
CC1(C)CC(=O)C(C=Nc2cccnc2)=C(O)C1	7.9µM*	5	-5%	0%[38.3 µM]	-4	-7%
CC(=O)c1sc(NC(=O)COc2ccccc2)nc1C	u	x	x	10µM*	x	x
CCOC(=O)C1=C(Cc2ccc(C)cc2)C(=O)c2ccccc2C1=O	u	2	13µM*	43%[38.3 µM]	24	u
O=C(Cn1c(=O)c2ccccc2n(CC(=O)Nc2ccc(Cl)cc2)c1=O)NCCc1ccccc1	x	-10	x	x	x	x
Cc1ccc(OCC(=O)N2CCCCC2)c(Br)c1	-1%	-14	16µM*	21%[38.3 µM]	45	-2%
Cc1cccc(NC(=O)CSC2=Nc3ccccc3C3=NC(CC(=O)NCc4cccs4)C(=O)N23)c1 (stereo not drawn)	x	2	x	x	x	x
CCCc1noc2c1C(c1cc(Br)ccc1F)C(C#N)=C(N)N2 (stereo not drawn)	11µM*	x	x	2%	x	x
Cc1ccc(OCc2nnc(SCCN3CCOCC3)n2C)cc1	-11%	-3	-4%	10%[38.3 µM]	-9	-7%
O=C(Cn1c(=O)oc2ccccc21)Nc1ccc(C(=O)O)cc1	x	-9	x	x	x	x
CC(C)Cn1c2ccccc2c2cc(C(=O)O)ccc21	-4%	5	-11%	34%[38.3 µM]	-14	9%
CCCCC(=O)Nc1c(C)cc(C)cc1Cl	-9%	-4	35µM*	41%[38.3 µM]	u	4%
SMILES	ALDH1A1 block	IMPase cell inh	HPGD block	IMPase Li cell	PNC assembly inh	12-hLO inh
CCCC(=O)Nc1cc(C(=O)O)ccc1S(=O)(=O)c1ccc(C)cc1	u	x	-17%	5%	-113*	0%
O=C(CSCc1c(F)cccc1Cl)NCCSCc1ccco1	u	x	x	-3%	x	x
COc1ccc(-c2nnc(SCC(=O)N3CCN(c4ccccc4)CC3)o2)cc1OC	6%	x	-6%	-12%	40	1%
Cc1ccc(N(C(=O)CCC(=O)Nc2cc(C)on2)C(C(=O)NC2CCCC2)c2ccccc2)cc1 (stereo not drawn)	20%	x	x	6%	x	x
Cn1c(SCc2nnc(-c3ccccc3Br)o2)nc2sc3c(c2c1=O)CCC3	-11%	-1	8.9µM*	21%[38.3 µM]	-30	-5%
COC(=O)CCCC[C@@H]1SC[C@@H](NC(=O)OC)[C@@H]1NC(=O)OC	-7%	3	-8%	2%	1	-2%
Cc1ccc(S(=O)(=O)N2CCN(Cc3ccsc3)CC2)cc1	1%	x	x	13%	x	x
CCOc1cc(C=O)ccc1OCC(N)=O	11µM*	x	x	-2%	x	x
CCNc1ncc2nc(-c3cn(C)c4ccccc34)c(=O)n(C[C@H]3CCCO3)c2n1	11%	x	x	-5%	x	x
Cc1ccc(S(=O)(=O)Cc2ccc(C(=O)N3CCCC3)o2)cc1	-13%	4	2%	-17%[38.3 µM]	-87*	-1%
CN1CCN(c2ncc3nc(-c4cccc(C#N)c4)c(=O)n(CCc4ccccc4)c3n2)CC1	u	x	x	12%	x	x
Cn1nc(C(=O)Nc2nnc(C3CC3)s2)c2ccccc2c1=O	13µM*	x	x	-5%	x	x
C[C@H]1Cc2c(COc3ccccc3)nc3c(c2CO1)CN(S(=O)(=O)c1ccc2c(c1)OCCN2C)CC3	-15%[13.5 µM]	x	-10%	7%	x	0%[11.4 µM]
O=C(NC(=S)Nc1ccc(S(=O)(=O)N2CCCCCC2)cc1)c1cccs1	13µM*	x	-15%	14%	u	2%
CC1=C(C(=O)Nc2ccccc2)C(c2ccco2)C(C#N)=C(SCC(=O)Nc2cccc(C)c2C)N1 (stereo not drawn)	u	6	u	14%[38.3 µM]	-82*	-1%
O=C1CCCC2=C1C(c1ccc(OS(=O)(=O)c3ccc(Cl)cc3)cc1)C1=C(CCCC1=O)O2	u	-1	-15%	-1%[38.3 µM]	51	-2%
OC(CN1CCN(c2ccccc2)CC1)c1ccc2c(c1)CCN2 (stereo not drawn)	7.1µM*	-3	-6%	9%	40	8%
COc1ccc(-c2coc3c(O)c(OC)ccc3c2=O)cc1	u	x	-17%	21%	x	-9%
CC(=O)Nc1ccc(OCCC[n+]2ccccc2)cc1	2.5µM*	x	x	1%	x	x
COC(=O)N1CCC2(CC1)CN(C(=O)Nc1ccccc1)C2	-3%	x	-13%	5%	x	1%
